# Screening results from PubChem.
# PRC2 inh: inhibitors of human EZH2/PRC2 methyltransferase. PRC2 H3K27 methylation, DELFIA TRF, 1 h. inhibition, % at 12.5 µM. Q15910. AID 651548. hit rate 0.35% among 57,000;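 active = mean inhibition of replicates at least 50% and every single replicate also reaching 50%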;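 also: dimethyl H3K27 on biotinylated H3 21-44 peptide detected by antibody; plate controls were median neutral control wells for no effect and median positive control wells for full effect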
# Target sequence (Q15910 whole entry, looked up): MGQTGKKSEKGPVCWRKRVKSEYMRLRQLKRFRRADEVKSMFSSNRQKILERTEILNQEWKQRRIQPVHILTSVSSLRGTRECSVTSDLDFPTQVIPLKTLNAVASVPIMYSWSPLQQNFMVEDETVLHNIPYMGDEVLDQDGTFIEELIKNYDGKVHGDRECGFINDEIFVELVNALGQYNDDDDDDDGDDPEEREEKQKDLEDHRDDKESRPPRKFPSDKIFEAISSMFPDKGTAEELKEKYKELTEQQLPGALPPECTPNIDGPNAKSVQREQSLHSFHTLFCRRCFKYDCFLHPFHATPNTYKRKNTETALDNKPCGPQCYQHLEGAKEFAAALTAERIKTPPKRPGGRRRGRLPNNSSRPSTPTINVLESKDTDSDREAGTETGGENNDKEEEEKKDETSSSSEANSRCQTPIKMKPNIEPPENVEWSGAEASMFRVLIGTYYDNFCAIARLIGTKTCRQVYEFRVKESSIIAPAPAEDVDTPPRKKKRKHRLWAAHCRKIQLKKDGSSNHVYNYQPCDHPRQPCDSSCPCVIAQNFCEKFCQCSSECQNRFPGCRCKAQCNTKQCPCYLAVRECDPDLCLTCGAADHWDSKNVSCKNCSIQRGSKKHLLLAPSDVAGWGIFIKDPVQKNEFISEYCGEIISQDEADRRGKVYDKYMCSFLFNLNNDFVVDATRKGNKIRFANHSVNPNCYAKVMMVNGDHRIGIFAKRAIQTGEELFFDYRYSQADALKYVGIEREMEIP
# An asterisk follows results filed as active. The sample as a whole holds a higher share of hits than the screen did.
SMILES,PRC2 inh
COC(=O)C1=CO[C@@H](O[C@@H]2O[C@H](CO)[C@@H](O)[C@H](O)[C@H]2O)[C@@H]2[C@@H]3CN4CCc5c([nH]c6ccccc56)[C@]4(C[C@H]12)O3,52*
CCOc1ccc2nc(NCc3cc(OC)c(OC)cc3OC)sc2c1,-13
CC1(CO)C=Cc2c(cc(O)c3c(=O)c(-c4ccc(O)cc4)coc23)O1 (stereo unspecified),65*
O=C(NO)c1ccc(C(=O)N/N=C/c2ccccc2C(=O)O)cc1,5
O=C(NCC[C@@H]1CC[C@H](NC(=O)C2CCCCC2)[C@@H](CO)O1)c1cc(Cl)cc(Cl)c1,-2
C[C@H](CO)N1C[C@H](C)[C@@H](CN(C)CC2CC2)Oc2c(NS(=O)(=O)c3cccs3)cccc2C1=O,-2
CC1OC(Oc2cc(O)c3c(=O)cc(-c4ccc(O)cc4)oc3c2C2OC(CO)C(O)C(O)C2O)C(O)C(O)C1O (stereo unspecified),2
O=C(CSc1ccc2ccccc2n1)Nc1ccnc2ccccc12,-8
Cc1ccc(C(O)COC2=NCNc3cc(Cl)ccc32)cc1 (stereo unspecified),-9
C[C@@H]1CC[C@]2(C(=O)O)CC[C@]3(C)C(=CCC4[C@@]5(C)CC[C@@H](O)[C@](C)(C(=O)O)C5CC[C@]43C)C2[C@H]1C (stereo partly specified),-13
O=C(Nc1ccc(F)cc1)N[C@H]1CC[C@@H](CCNS(=O)(=O)c2cccc(Cl)c2)O[C@@H]1CO,-3
COc1cc(/C=C/C(=O)CC(=O)/C=C/c2ccc(O)c(OC)c2)ccc1O,10
O=C(O)Cc1cccc(OCCCN(Cc2cccc(C(F)(F)F)c2Cl)CC(c2ccccc2)c2ccccc2)c1,85*
OC(CSc1cccc2cccnc12)Cn1c2ccccc2c2ccccc21 (stereo unspecified),15
C[C@@H]1CN([C@H](C)CO)S(=O)(=O)c2ccc(C#CC3CC3)cc2O[C@H]1CN(C)Cc1cccc(F)c1,19
COc1cc([C@H]2OC[C@H]3[C@@H]2CO[C@H]3c2ccc(OC)c(OC)c2)ccc1O,9
CC(C)(O)C(O)COc1c2ccoc2cc2oc(=O)ccc12 (stereo unspecified),7
COC(=O)C1=COC(O[C@@H]2O[C@H](CO)[C@@H](O)[C@H](O)[C@H]2O)[C@@H]2[C@@](C)(O)[C@@H](OC(=O)/C=C\c3ccccc3)C[C@]12O (stereo partly specified),22
O=C(CSc1n[nH]c(-c2ccc(Cl)cc2Cl)n1)Nc1ccc(I)cc1,58*
COC(=O)C(CC#Cc1ccc2c(c1)[C@]1(C(=O)N2)[C@H](C(N)=O)[C@H]2C(=O)O[C@H](c3ccccc3)[C@H](c3ccccc3)N2[C@@H]1c1ccc(O)cc1)C(=O)OC,-32
C=C1C(O)CC2C(C(=O)OC)=CO[C@@H](O[C@@H]3O[C@H](CO)[C@@H](O)[C@H](O)[C@H]3O)C12 (stereo partly specified),25
CCn1c(SCc2nc3ccccc3[nH]2)nnc1-c1cccc(Cl)c1,2
O=S(=O)(N[C@@H]1CC[C@H](CCn2cc(-c3cccc(F)c3)nn2)O[C@@H]1CO)c1ccc(F)cc1,1
O=C(CCSc1nnc(-c2ccccc2)o1)Nc1ccc(F)cc1,-15
COc1cc(O)c(CC=C(C)C)cc1C(=O)/C=C/c1ccc(O)c(CC=C(C)C)c1,24
SMILES,PRC2 inh
C[C@@H]1CN([C@H](C)CO)C(=O)c2cccc(N(C)C)c2O[C@H]1CN(C)Cc1ccc(Cl)c(Cl)c1,5
Clc1ccc(SCc2csc(-c3ccsc3)n2)cc1,63*
COc1cccc(NC(=O)CC2OCCN(Cc3ccccc3)C2=O)c1 (stereo unspecified),-3
CC(=O)c1cccc(NC(=O)CSc2nc(-c3ccccc3)c(-c3ccccc3)o2)c1,31
O=C(Nc1ccccc1F)N[C@H]1CC[C@@H](CCNS(=O)(=O)c2ccc(Cl)cc2)O[C@H]1CO,0
O=C(C[C@H]1C=C[C@H](NC(=O)c2ccccn2)[C@H](CO)O1)NCc1cccc(F)c1,2
O=C(CSc1nc2ccccc2[nH]1)Nc1ccc(Cl)c(Br)c1,54*
COCC(=O)Nc1ccc2c(c1)[C@H]1C[C@H](CC(=O)NCc3ccc(Cl)cc3)O[C@@H](CO)[C@H]1O2,-4
Cc1ccc(Cl)cc1N(CC(=O)Nc1ccc(C(F)(F)F)cc1)S(C)(=O)=O,-5
C[C@@H]1CN([C@@H](C)CO)C(=O)Cc2cc(NC(=O)Nc3cccc4ccccc34)ccc2O[C@H]1CN(C)Cc1ccncc1,-18
C[C@@H]1CC[C@]2(C(=O)O[C@@H]3O[C@H](CO)[C@@H](O)[C@H](O)[C@H]3O)CC[C@]3(C)C(=CCC4[C@@]5(C)C[C@@H](O)[C@H](O)C(C)(C)C5CC[C@]43C)C2[C@]1(C)O (stereo partly specified),36
CC(=O)c1c(C)oc2ccc(N(C(=O)c3ccncc3)S(=O)(=O)c3ccc(F)cc3C)cc12,13
CO[C@@H]1CN(C)C(=O)c2cc(NS(=O)(=O)c3cn(C)cn3)ccc2OC[C@H](C)N(Cc2cccc(F)c2)C[C@@H]1C,3
O=C(Nc1ccc(Cc2ccc(O)c(NC(=O)c3ccccc3F)c2)cc1O)c1ccccc1F,13
C[C@@H]1CCCCO[C@@H](CN(C)C(=O)c2ccccc2)[C@@H](C)CN([C@@H](C)CO)C(=O)c2cc(NC(=O)c3ccccc3)ccc2O1,-2
Nc1cccc(S(=O)(=O)NCc2ccco2)c1,-1
Cc1cc(-c2ccc(N=Nc3cc(S(=O)(=O)O)c4ccccc4c3N)c(C)c2)ccc1N=Nc1cc(S(=O)(=O)O)c2ccccc2c1N,99*
O=C(NC1CC1)C1=C[C@H](c2csc3ccccc23)C[C@H](OCc2ccc(CO)cc2)O1,4
COC(=O)c1ccc(NC(=O)CCC(=O)c2ccc(OC)cc2)cc1,-1
C[C@@H]1CN([C@H](C)CO)C(=O)c2cc(NC(=O)c3ccncc3)ccc2O[C@H]1CN(C)Cc1ccccc1,-18
COc1ccc(/C=C/C(=O)O[C@H]2[C@H](OC3C4O[C@]4(CO)[C@H]4C(O[C@@H]5O[C@H](CO)[C@@H](O)[C@H](O)[C@H]5O)OC=C[C@@H]34)O[C@@H](C)[C@H](O)[C@H]2O)cc1 (stereo partly specified),8
CC(=O)c1ccc(NC(=O)CSc2nc(-c3ccccc3)c(C#N)c(=O)[nH]2)cc1,-8
C[C@@H]1CN([C@@H](C)CO)C(=O)Cc2cc(NC(=O)c3ccncc3)ccc2O[C@@H]1CN(C)S(=O)(=O)c1ccc(F)cc1,-3
O=C(NO)c1ccc(C(=O)N/N=C/c2cccc(O)c2O)cc1,76*
O=C(O)C[C@H]1C[C@@H]2c3cc(NC(=O)Nc4ccccc4F)ccc3O[C@@H]2[C@H](CO)O1,6
COc1cccc2c1C(=O)CC(c1ccccc1)O2 (stereo unspecified),-11
